Results taken from PubChem BioAssay (NCI).
The panel holds about 83,000 compounds, 20% with a hit somewhere; the sample as a whole holds those more often.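 Compound tested at a single concentration for 48 hours in 96-well plates; a percent growth value below 10 was scored as active.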 A number with no mark means an inactive call. Calls of active or inactive are those of the source.

The compounds below were run on T-47D breast (assay: NCI-60 one-dose screen, 48 h (100 = growth as untreated, 0 = no growth, -100 = all killed)). Settings: 10 µM.
Description: Growth inhibition of the T-47D human tumor cell line is measured as a screen for anti-cancer activity. Cells are grown in 96 well plates and exposed to the test compound for 48 hours. Compounds are tested at a single concentration, which is 10^-5 M for most compounds. The reported endpoint is percent growth (GI% or GIPRCNT), where numbers from 0 - 100% represent growth inhibition, and numbers from -100% - 0 represent cell death. For example, a value of 40 represents 60% growth inhibition. A value of 0 means no net growth occurred over the course of the experiment. A value of -40 indicates 40% of cells at the beginning of the experiment died by the end of the experiment. A value of -100 means all cells are dead at the end of the experiment.
NCI-60 Human Tumor Cell Lines Screen was performed using the standard one-dose NCI protocol, which is described in more detail at https://dtp.cancer.gov/discovery_development/nci-60/default.htm.
Compounds with GIPRCNT values below 10 were considered active. Activity score was based on GIPRCNT using the following formula: […]
Score is 0 for GIPRCNT values of 100 or above, 50 for GIPRCNT values of 0, and 100 for GIPRCNT values of -100.

Row | Compound | growth
1 | COC(=O)/C=C\C(=O)OC | 113%
2 | C/C(=C\c1ccc([N+](=O)[O-])cc1)C(=O)O | 98.8%
3 | Cc1cc(OCCO)cc(C)c1Cl | 111%
4 | O=C(Nc1cccc(NC(=O)Nc2cc(C(F)(F)F)ccc2Cl)c1)Nc1cc(C(F)(F)F)ccc1Cl | 8.32% (active)
5 | COc1ccc(C(C)C=O)cc1 (stereo not given) | 97.9%
6 | CC1=CC(=O)c2ccccc2C1=O | 98.7%
7 | COc1ccccc1NC(=O)c1cc2cc(Br)ccc2cc1O | 9.84% (active)
8 | C=CCNc1nnc(C)s1 | 95.4%
9 | COC(=O)c1ccc(NC(=O)CCl)cc1 | 69.7%
10 | C=CCNC(=O)c1ccc(OC)cc1 | 103%
11 | CN(C)CCC(=O)c1ccc(O)cc1 | 96.4%
12 | Cc1cccc(CO)c1 | 98.8%
13 | N=c1c(C(=O)OCc2ccccc2)ncc(CCl)n1O | 93.9%
14 | C1CNC(C2=NCCN2)=N1 | 101%
15 | CCOC(=O)CSc1c([N+](=O)[O-])ncn1C | 101%
16 | COc1cc2nn(-c3ccccc3N)nc2cc1OC | 93.6%
17 | C/C(=C\c1cc(Cl)ccc1OCC(=O)O)[N+](=O)[O-] | 85.9%
18 | OC1OC(COC(c2ccccc2)(c2ccccc2)c2ccccc2)C(O)C(O)C1O (stereo not given) | 87.5%
19 | COc1cc(-c2ccc(NC(=O)NC3CC3)c(OC)c2)ccc1NC(=O)NC1CC1 | 82.8%
20 | CCNCCCCNCCCCNCCCCNCCCCNCC | 72.2%

Row | Compound | growth
21 | O=[N+]([O-])c1ccccc1N=Nc1ccc(O)cc1O | 104%
22 | CCCCCCCCCCCCCCCCC1CC(=O)OC1=O (stereo not given) | 97.4%
23 | Nc1nc(N)c(N=Nc2ccc(C(=O)O)cc2)c(N)n1 | 100%
24 | CO[C@H]1C[C@@H]2CC[C@@H](C)[C@@](O)(O2)C(=O)C(=O)N2CCCC[C@H]2C(=O)O[C@H]([C@H](C)C[C@@H]2CC[C@@H](O)[C@H](OC)C2)CC(=O)[C@H](C)C=C(C)[C@@H](O)[C@@H](OC)C(=O)[C@H](C)C[C@H](C)/C=C/C=C/C=C1C | 19.4%
25 | O=C1OC[C@H]2[C@H](c3ccc(O)c(O)c3)c3cc(O)c(O)cc3C[C@H]12 | 131%
26 | O=C(NC1CCCCC1)OCc1c(COC(=O)NC2CCCCC2)c(-c2ccc(Cl)c(Cl)c2)n2c1CCC2 | 20.8%
27 | CCOC(=O)C(=O)C=P(c1ccccc1)(c1ccccc1)c1ccccc1 | 97.7%
28 | N/N=C(/Cc1ccccc1)NNC(N)=S | 91.6%
29 | CN1C(=O)CN2CCc3ccccc3C2c2cc(Cl)ccc21 (stereo not given) | 104%
30 | O=c1[nH]n(-c2ccccc2)c(=O)cc1Cl | 97.8%
31 | O=S(=O)(Cc1ccccc1)c1ccccc1 | 110%
32 | O=C(Cc1ccc(OCc2ccccc2)cc1)NCc1ccc2c(c1)OCO2 | 86.2%
33 | O=C(NCO)c1ccccc1 | 102%
34 | O=c1cc(-c2ccccc2)nc2cc(-c3ccco3)[nH]n12 | 65.4%
35 | O=C1Cc2ccccc2C(=O)O1 | 108%
36 | Cc1ccc(O)c(C(=O)c2ccccc2)c1 | 109%
37 | CCC(C#N)(CC)c1ccccc1 | 95.3%
38 | COc1ccc(NC(=O)CCl)cc1 | 62.7%
39 | COc1cc(C(N)=O)cc(OC)c1OC | 110%
40 | COc1cc2c(cc1OC)[C@H](C(=O)O)[C@@H](c1ccc(OC(C)C)c(OC)c1)N(C)C2=O | 96%
